A short description of this test: EMT-state selective cytotoxicity in co-culture – imaging, PC-3E GFP, TEM4-18 mCherry, primary screen (AID 1345086).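 Further: cells exposed to compound for 72 h before imaging.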 The note with it: PC-3E GFP / TEM4-18 mCherry co-culture, imaging cell counts; measured here: epithelial PC-3E GFP cell survival; at 1 µM.
Compound `O=C(Nc1ccc(Cl)cc1)Nc1ccc(CO)cc1` showed a normalised cell number of 1.29.

The compound `C[C@H]1C[C@H]2C(=O)O[C@H]([C@@H](C)CCCC[C@@H](C)O)C[C@@H](O)[C@H](C)C(=O)NC(Cc3ccccc3)C(=O)N2C1` (some centres undefined) had a normalised cell number of 1.14.

Compound `C[C@H]1[C@H](OC(=O)CCC(=O)O)O[C@@H]2O[C@]3(C)CC[C@H]4[C@H](C)CC[C@@H]1[C@@]24OO3` displayed a normalised cell number of 0.68.

Consider `O=C(O)C(O)[C@H](O)[C@H](O)[C@H](O)[C@H](O)CO` (some centres undefined), for which the normalised cell number came out at 1.07.

As for `CC1CN(c2c(F)c(N)c3c(=O)c(C(=O)O)cn(C4CC4)c3c2F)C[C@H](C)N1` (some centres undefined), the normalised cell number turned out to be 1.03.

The compound `O=C1CC[C@]23/C=C/C(=O)NCCCCNCCCNC(=O)/C=C/c4ccc(c2c4)O[C@@H]3C1` came in with a normalised cell number of 1.1.

Consider `COC(=O)C[C@H]1C2(C)CC34OC5(C)O[C@]6(C7/C(=C(/OC)C(C)C)C(=O)O[C@@H](c8ccoc8)[C@]7(C)C(OC(=O)C(C)C)[C@@H](OC)[C@]6(O5)C13C)[C@H](OC)[C@@]4(OC)C2OC(C)=O` (some centres undefined), for which the normalised cell number stood at 1.04.

In turn, `CC(C)(C)[Si](C)(C)OCC1O[C@H](Sc2ccccc2)[C@H]2NC(=O)O[C@H]2C1O` (some centres undefined) displayed a normalised cell number of 0.97.

On to `COc1c(F)c(F)cc2c(=O)c(C(=O)NO)cn(C3CC3)c12`, for which the normalised cell number turned out to be 0.97.

For the compound `C[C@@H]1OC(O[C@H]2[C@H](O)[C@@H](O)[C@H](OC[C@H]3O[C@@H](OC(=O)[C@]45CCC(C)(C)CC4C4=CCC6[C@@]7(C)CC[C@H](OC8OC[C@H](O)[C@H](O)[C@H]8OC8O[C@@H](C)[C@H](O)[C@@H](O)[C@H]8O)[C@@](C)(CO)C7CC[C@@]6(C)[C@]4(C)CC5)[C@H](O)[C@@H](O)[C@@H]3O)O[C@@H]2CO)[C@H](O)[C@H](O)[C@H]1O` (some centres undefined), the normalised cell number was determined as 0.96.

The compound `Nc1nc(Cl)nc2c1ncn2C1O[C@H](CO)[C@@H](O)[C@@H]1F` (some centres undefined) had a normalised cell number of 0.22.

On to `Oc1ccc(Oc2cnc3ccc(Cl)cc3n2)cc1`, for which the normalised cell number amounted to 1.41.

The compound `CC/C=C1C=C(/C=C/CO)C(=O)O/1` returned a normalised cell number of 1.05.

`CCC(=O)O[C@]1(C(=O)SCF)[C@H](C)CC2C3CC(F)C4=CC(=O)C=C[C@]4(C)C3(F)[C@@H](O)C[C@@]21C` (some centres undefined): the normalised cell number amounted to 0.87.

Compound `CC1=C2[C@](C)(C=CC1=O)C[C@H](O)[C@H]1[C@H](C)C(=O)O[C@]21C` had a normalised cell number of 1.09.

As to `CC(=O)OCC1O[C@H](Sc2ccc(C)cc2)[C@@H]2[C@@H](OC(=O)N2C(C)=O)C1OC(C)=O` (some centres undefined), the normalised cell number is 1.36.

`Cc1ccc(S[C@H]2OC(COCc3ccccc3)C(OC(=O)CCC(=O)O)[C@@H]3OC(=O)N[C@H]23)cc1` (some centres undefined) displayed a normalised cell number of 1.11.

In turn, `C=C[C@](C)(O)CC[C@@H]1[C@@]2(C)CCCC(C)(C)[C@@H]2CC[C@]1(C)O` came in with a normalised cell number of 1.16.

Compound `CC(C)CCCC(C)[C@H]1CCC2C3C(=O)C=C4C[C@@H](O)CC[C@]4(C)C3CC[C@@]21C` (some centres undefined) displayed a normalised cell number of 0.98.

On to `CC(C)[C@@H]1CC[C@]2(CO2)[C@@H]2C(=O)OCC(C(=O)O)=C[C@H]21`, for which the normalised cell number turned out to be 1.02.

As to `COC(=O)C1O[C@H](OCc2ccc(OC)cc2)[C@@H](OC(=O)c2ccccc2)[C@@H](OC(=O)c2ccccc2)C1O` (some centres undefined), the normalised cell number worked out at 1.32.

As to `C=C1OC(=O)C23C1OC(CC(O)C2O)C3C` (centres undefined), the normalised cell number is 1.26.

`COC(=O)c1cn(C2CC2)c2c(OC)c(F)c(F)cc2c1=O` had a normalised cell number of 1.11.

`COC(=O)C1O[C@H](OC)[C@@H](OCc2ccccc2)[C@@H](OCc2ccccc2)C1O` (some centres undefined) had a normalised cell number of 1.14.

Turning to `CCCCCCCCCCCC[C@H](C(=O)O)[C@@H](C)C(=O)O`, the normalised cell number stood at 0.84.

With `COc1c(N2CC[C@@H](CN)C2)c(F)cc2c(=O)c(C(=O)O)cn(CCc3ccccc3)c12`, the normalised cell number turned out to be 0.87.

In turn, `O=C1N=NC(=O)N1c1ccccc1` gave a normalised cell number of 1.19.

Consider `CC(C)(C)Oc1c(F)c(F)nc(F)c1Cl`, for which the normalised cell number came to 0.78.

Regarding `COC(=O)c1ccc(C(CC(C)C)NC(C)=O)o1` (centres undefined), the normalised cell number amounted to 1.11.

The compound `COC(=O)[C@@]12Oc3ccc(-c4ccc5c(c4O)C(O)=C4C(=O)C[C@H](C)[C@H](O)[C@]4(C(=O)OC)O5)c(O)c3C(O)=C1C(=O)C[C@H](C)[C@@H]2O` returned a normalised cell number of 0.96.

Compound `CC(=O)OCC(=O)[C@@]1(O)CCC2C3C[C@H](C)C4=CC(=O)C=CC4(C)C3[C@@H](O)CC21C` (some centres undefined) yielded a normalised cell number of 1.16.

In turn, `O=C(Cc1ccncc1)c1ccc(F)cc1` came in with a normalised cell number of 0.82.

`C[C@@H]1C[C@H](O)[C@@H](O)CO1` returned a normalised cell number of 1.12.

The compound `O=C(/C=C/c1ccccc1)O[C@H]1C[C@@H](O)[C@]2(O)C=CO[C@@H](O[C@@H]3O[C@H](CO)[C@@H](O)[C@H](O)[C@H]3O)C12` (some centres undefined) gave a normalised cell number of 0.87.

For `O=C(NCC[C@H](O)C(=O)O)OCc1ccccc1`, the normalised cell number turned out to be 1.09.

With `COC(=O)CCC(C)[C@H]1CCC2C3C(C[C@H](O)[C@@]21C)[C@@]1(C)CC[C@@H](O)C[C@H]1C[C@H]3O` (some centres undefined), the normalised cell number was determined as 0.89.

Regarding `COC(=O)C1O[C@H](OCc2ccccc2)[C@@H](OC(=O)c2ccccc2)[C@@H](OC(=O)c2ccccc2)C1O` (some centres undefined), the normalised cell number turned out to be 1.18.

The compound `NCCC[C@H](N)CC(=O)NC1CNC(=O)[C@H]([C@H]2C[C@H](O)N=C(N)N2)NC(=O)/C(=C/NC(N)=O)NC(=O)[C@H](CO)NC(=O)[C@H](CO)NC1=O` (some centres undefined) had a normalised cell number of 1.24.

For `COC(=O)[C@@H](C)Oc1ccc(O)cc1`, the normalised cell number came out at 0.93.
